Compound activity: PubChem BioAssay, National Center for Advancing Translational Sciences (NCATS)
CtBP-E1A blk: CtBP/E1A binding inhibition; AlphaScreen GST-E1A/His-CtBP binding, 1536-well; stronger effect = lower value; 340,000 tested, 0.49% active; activity change, % (concentration not given with the values); in the data active = activity change below about -65%; inconclusive = mostly about -30% to -63%
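In 5 uL wells, 23 nL compound meets equimolar GST-E1A and His-CtBP (5X stock 125 nM each) for 2 h, 37 °C. Beads (5X, 50 ug/mL) then 1 h, 37 °C, dark.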
IL1B secr inh: blocks inflammasome-driven IL-1 beta release; THP-1 LPS/ATP IL-1B secretion, AlphaLISA, 16 h; stronger effect = lower value; activity change, % at 57.5 µM; 360,000 tested, 4.7% active; in the data active = activity change below about -50%; inconclusive = mostly about -30% to -49%
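Secreted IL-1B measured by AlphaLISA bead assay after 16 h compound exposure of THP-1 cells; compounds (final up to 57.5 uM) added 1 h before LPS (250 ng/mL) and ATP (1.25 mM) stimulation; lower signal means less secretion.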
TDP1 inh: inhibitors of human tyrosyl-DNA phosphodiesterase TDP1; Q9NUW8; recombinant TDP1, AlphaScreen DNA substrate cleavage; Potency, µM (top dose mostly 130 µM), without a hit: top-dose activity change, negative = inhibition, usual class: inhibitors; 350,000 tested, 0.28% active; AID 485290; note: potency is the fitted concentration of half-maximal effect; nearly all actives have a fitted effect of over 40% in size
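Compounds were preincubated with Tdp1 (1 nM final) for 15 min at room temperature before substrate (15 nM final) started a 5 min reaction; beads (10 ug/ml final) were then added for 10 min before AlphaScreen detection.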
DT40 TDP1 CPT: DT40-hTDP1 cell growth loss with CPT. chicken DT40 Tdp1-/-;hTDP1 cells + 20 nM CPT, ATP luminescence, 48 h. Potency, µM (titrated, usually from 46.2 µM), inactives show at the top dose activity change, negative = growth inhibition, actives largely listed as inhibitors. AID 686979. 420,000 tested, 12% active; note: potency is the fitted concentration of half-maximal effect; nearly all actives have a fitted effect of over 55% in size
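Cell growth measured by CellTiter-Glo luminescence after a minimum 48 h, 37 C compound exposure with 20 nM CPT in Tdp1-knockout DT40 cells stably expressing hTDP1, seeded 400/well; qHTS titration format.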
DT40 TDP1 no CPT: qHTS for Inhibitors of human tyrosyl-DNA phosphodiesterase 1 (TDP1): qHTS in cells in absence of CPT; 420,000 tested, 15% active; AID 686978, 2013; Potency, µM (doses to about 46.2 µM), for the others: top-dose activity change, negative = growth inhibition, actives largely listed as inhibitors; DT40 Tdp1-/- hTDP1 cells, no CPT, ATP luminescence, 48 h; note: potency is the fitted concentration of half-maximal effect; nearly all actives have a fitted effect of over 55% in size
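Growth of hTDP1-complemented DT40 Tdp1-knockout cells is measured by ATP luminescence after at least 48 hr compound exposure at 37 °C, with DMSO substituting for the 20 nM CPT used in the parallel screen.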
Six1-Eya2 blk: Six1/Eya2 interaction inhibition; Q15475+O00167; AlphaScreen GST-Six1/His-Eya2 binding, biochemical; stronger effect = lower value; activity change, % (no concentration beside the values); 360,000 tested, 0.56% active; AID 651725; in the data active = activity change below about -65%; inconclusive = mostly about -30% to -63%
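Compounds are tested against tagged Six1 and Eya2 proteins bridged by glutathione donor and nickel acceptor beads; after a one-hour incubation at 37 °C without light, AlphaScreen emission is recorded.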
An asterisk follows results filed as active; ? = inconclusive; . = not tested or not shown; [ ] = remark or other dose. In the library only some 18% were active in any assay of this set; here they are far more common. Unless noted, calls come from the whole dose curve; as a rule, active = well fitted curve in the direction sought with a large enough effect; inconclusive = small, poorly fitted or top-dose-only effect, or another doubt; inactive = no such curve, though single readings can be large; an effect the other way counts as inactive or inconclusive. % is set by controls: 0 for no effect and ±100 for the full control effect.

SMILES | CtBP-E1A blk | IL1B secr inh | TDP1 inh | DT40 TDP1 CPT | DT40 TDP1 no CPT | Six1-Eya2 blk
CC(C)c1nc(C(=O)N2CCOc3ccc(CN4CCN(c5ccccn5)CC4)cc3C2)cs1 | . | . | . | -17.6%[9.04 µM] | 14.6µM* | .
Cn1c(N)c(C(C[N+](=O)[O-])c2ccccc2Cl)c(=O)n(C)c1=O (stereo not drawn) | 11.2 | 8.1 | . | 4.11µM* | 4.61µM* | -5.5
Cc1sc2nc(SCC(=O)Nc3ccccc3F)[nH]c(=O)c2c1C | -23.4 | 16.0 | . | -6.0% | -22.0% | -7.1
O=C1C2CC=CCC2C(=O)N1c1ccc(NCCc2ccccc2F)c([N+](=O)[O-])c1 (stereo not drawn) | 5.0 | -5.4 | 6.8% | ? | ? | 0.0
CCC(C)NCCOCCOc1ccc(Cl)cc1Br (stereo not drawn) | -3.9 | -79.9* | ? | ? | ? | -19.0
CN(Cc1ccc(F)cc1)C(=O)c1cccc(S(=O)(=O)NCc2ccccc2)c1 | 0.6 | -4.6 | -1.5% | ? | ? | 5.6
CCOC(=O)c1sc(NC(=O)c2ccc(C)o2)nc1C | 0.0 | 25.1 | 6.1% | ? | ? | -0.9
CCOC(=O)C1CCCN(C(=O)C2CCN(Cc3nc(-c4ccc(Cl)cc4)oc3C)CC2)C1 (stereo not drawn) | 2.8 | -24.0 | . | ? | 20.6µM* | 0.8
Cc1cc(C)c2cc(C=O)c(Cl)nc2c1 | 8.4 | 36.2 | 4.9% | 1.16µM* | 1.03µM* | -4.2
COc1ccc(OCCSc2nnc3c(Cl)cc(Cl)cn23)cc1 | -15.1 | 11.0 | 3.0% | ? | ? | -15.8
CCOC(=O)N1CCN(C(=O)c2cn(C)c3ccc(S(=O)(=O)N4CCC(C)CC4)cc3c2=O)CC1 | 6.0 | -10.5 | 0.0% | 3.4% | -16.3% | 4.9
Cc1ccc(C)c(N2CCN(C(=O)C3CCCN(S(=O)(=O)c4ccc5c(c4)oc(=O)n5C)C3)CC2)c1 (stereo not drawn) | . | . | -1.3% | 16.4µM* | 11.6µM* | .
O=C(CCN1C(=O)c2ccccc2S1(=O)=O)Nc1ccc(C(=O)O)cc1 | 3.9 | -1.6 | . | -6.6% | 2.0% | 2.6
O=C(/C=C/c1ccco1)N1CCN(c2ccccc2)CC1 | 3.3 | 21.3 | 4.7% | 12.5% | 0.6% | -3.5
Cn1cc(C(=O)C(=O)N2CCCc3ccccc32)c2ccccc21 | 6.9 | 21.0 | 2.5% | 16.4µM* | 13µM* | 3.9
O=C(NC1CCCc2ccccc21)C1CCCC1 (stereo not drawn) | 4.3 | 13.3 | . | 25.4% | -8.9% | 7.3
Cc1nnc(SCC(=O)Nc2ccccc2)c2ccccc12 | -1.4 | -101.8* | ? | -6.5% | ? | -0.1
CC1CN(CCOc2cccc(Oc3ccccc3)c2)CC(C)O1 (stereo not drawn) | 9.0 | 15.5 | . | ? | ? | -6.9
O=C1c2oc3ccccc3c(=O)c2C(c2cccs2)N1CCCN1CCOCC1 (stereo not drawn) | -1.6 | 5.5 | 1.9% | 18.4µM* | -26.7% | -1.0
CCOc1ccc2nc(NC(=O)CSc3nc4cccnc4n3C)sc2c1 | 7.8 | -10.7 | 5.2% | 8.2µM* | 3.26µM* | 6.3
